# Measurements taken from publication PMC4336329 (PLoS ONE, 2015).
# The whole screen tested about 310,000 compounds, of which about 14,000 (4.5%) showed an effect of 50% or more. The effect is printed as a negative number. The full list was thinned out, with strong results kept by preference.
# Target: human ether-à-go-go-related gene (hERG) potassium channel (human, UniProt Q12809)
# Experiment: primary screen, population patch clamp on CHO cells stably expressing hERG; higher = less effect of the substance
# 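Note: peak tail current of the secondary pulse compared with the same well before compound.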
# Sequence of human ether-à-go-go-related gene (hERG) potassium channel (Q12809 whole entry, looked up): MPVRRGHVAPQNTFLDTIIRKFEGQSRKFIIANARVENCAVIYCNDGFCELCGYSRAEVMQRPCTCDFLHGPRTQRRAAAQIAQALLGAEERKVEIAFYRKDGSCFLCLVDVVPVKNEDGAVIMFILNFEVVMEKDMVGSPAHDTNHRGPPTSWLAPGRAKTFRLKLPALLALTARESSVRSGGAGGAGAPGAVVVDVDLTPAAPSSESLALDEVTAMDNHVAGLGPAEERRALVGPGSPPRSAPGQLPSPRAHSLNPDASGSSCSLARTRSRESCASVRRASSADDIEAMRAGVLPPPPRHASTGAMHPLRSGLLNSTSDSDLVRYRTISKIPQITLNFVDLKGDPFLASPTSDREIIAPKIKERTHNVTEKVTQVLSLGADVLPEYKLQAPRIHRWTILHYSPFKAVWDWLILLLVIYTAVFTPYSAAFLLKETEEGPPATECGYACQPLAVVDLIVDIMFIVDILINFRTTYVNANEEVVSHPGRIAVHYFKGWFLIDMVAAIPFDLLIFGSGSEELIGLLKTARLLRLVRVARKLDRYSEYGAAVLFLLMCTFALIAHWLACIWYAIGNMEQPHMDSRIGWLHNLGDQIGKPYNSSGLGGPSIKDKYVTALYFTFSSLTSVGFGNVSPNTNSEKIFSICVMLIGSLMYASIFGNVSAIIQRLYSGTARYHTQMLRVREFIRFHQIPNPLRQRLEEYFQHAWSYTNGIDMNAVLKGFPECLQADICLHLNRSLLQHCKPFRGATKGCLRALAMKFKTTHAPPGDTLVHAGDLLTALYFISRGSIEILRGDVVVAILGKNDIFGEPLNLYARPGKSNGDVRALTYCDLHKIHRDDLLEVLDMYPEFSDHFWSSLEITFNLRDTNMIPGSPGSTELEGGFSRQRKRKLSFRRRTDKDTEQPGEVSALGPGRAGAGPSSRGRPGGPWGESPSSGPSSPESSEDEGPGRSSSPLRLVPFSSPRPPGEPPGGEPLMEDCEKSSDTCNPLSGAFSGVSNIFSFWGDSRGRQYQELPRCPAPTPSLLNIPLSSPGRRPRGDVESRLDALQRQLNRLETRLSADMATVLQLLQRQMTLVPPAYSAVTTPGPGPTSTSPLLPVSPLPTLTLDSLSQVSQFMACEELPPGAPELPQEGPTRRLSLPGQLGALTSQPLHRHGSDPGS
row,SMILES,"hERG current change (%, negative = inhibition) at 10uM [%]"
1,COC(=O)CN(c1ccccc1)S(=O)(=O)c1ccccc1,4.04
2,CCC(C)NC(=O)CSC1=Nc2ccccc2C2=NC(c3ccccc3)C(=O)N12 (stereo not shown),-55.3
3,O=S(=O)(c1cc(Cl)ccc1Br)N1CCCCC1,-22.9
4,CC1(C)CC(NC(=O)c2ccc3c(c2)OCO3)CC(C)(C)N1,4.65
5,O=c1c2ccccc2oc2ccc(-c3ccc4[nH]ccc4c3)cc12,-2.53
6,Cc1cc(Br)ccc1OCCN1CCCC1.O=C(O)C(=O)O,-36.8
7,COC(=O)c1sc(NC(=O)CSc2nnc(Cn3nnc4ccccc43)n2C)nc1C,23.9
8,Cn1c(N)c(C(=O)COc2ccc(Cl)cc2Cl)c(=O)n(C)c1=O,2.07
9,O=C(N/C=C\c1ccccc1)NCc1ccc(Cl)cc1,1.95
10,O=C1CN(C(=O)CN2CCCCC2)C(c2ccccc2)c2cc(Br)ccc2N1 (stereo not shown),-66.5
11,COc1ccc(CNC(=S)Nc2ccc(S(N)(=O)=O)cc2)cc1,22.1
12,CCc1n[nH]c(=S)n1N=C1CCC(C)CC1 (stereo not shown),19.1
13,CCn1cc(C(=O)NCCCN(CC(C)C)CC(C)C)c(=O)c2cc(S(=O)(=O)N3CCOCC3)ccc21,-11.3
14,Cc1[nH]n(-c2ccccc2)c(=O)c1/C=N/N1C(=O)c2cccc3cccc(c23)C1=O,3.73
15,COc1ccc(NC(=S)N(CCCN2CCCCC2)Cc2cccs2)cc1,-61
16,COc1cc2cc(CN(CCCN3CCOCC3)Cc3nnnn3Cc3ccccc3)c(=O)[nH]c2cc1OC,-20.2
17,COc1cc(OC)c2cc[nH]c2c1,27.3
18,OCC[C@H]1C[C@H](O)[C@@H](O)[C@@]2(CCCO2)O1,20.1
19,Cc1cccc(Nc2ncnc3nc[nH]c23)c1C,-12.5
20,COc1ccc(N2C(=O)CSC2c2cccs2)cc1 (stereo not shown),-3.37
21,Cl.c1ccc(Nc2nc(NCc3ccco3)c3ccccc3n2)cc1,-71
22,CC1(C)CC2CC(C)(CN2S(=O)(=O)c2cccc(C(=O)OCC(=O)NC(N)=O)c2)C1 (stereo not shown),-57.1
23,Cn1c(SCC(=O)c2ccccc2)nnc1-c1cnccn1,6.47

row,SMILES,"hERG current change (%, negative = inhibition) at 10uM [%]"
1,Cn1c(=O)n(CCCOc2ccc(Br)cc2)c2ccccc21,-3.96
2,COc1ccc(C(CNC(=O)CSc2ccccc2F)N2CCOCC2)cc1 (stereo not shown),10.7
3,CCN(CC)CCCNC(=O)c1cc(Nc2ccc(OC)cc2)nc2ccccc12,-53.8
4,Cn1c(COc2ccccc2)nnc1SCc1nc2ccccc2[nH]1,-9.92
5,CN(C(=O)COC(=O)c1ccc(Cl)c(S(=O)(=O)N2CCCCC2)c1)C1(C#N)CCCCC1,-57.4
6,COc1ccc(C(C)N2CC34C=CC(O3)C(C(=O)O)C4C2=O)cc1 (stereo not shown),8.42
7,O=C(NC(=S)N(Cc1ccccc1)Cc1ccccc1)C1CCCCC1,12.6
8,CCc1nn(CC(=O)NCCCN(C)Cc2ccccc2)c(=O)c2cc3sc(C)cc3n12,-69.9
9,NC(=O)c1nn(Cc2ccccc2)c(=O)c2ccccc12,4.12
10,COc1ccc(NC(=O)c2nn(C)c(=O)c3ccccc23)cc1S(=O)(=O)Nc1ccccc1Cl,26
11,CNC(=O)c1cc2c(=O)n3cc(C)ccc3nc2n(C(C)C)c1=N,-77.1
12,Cc1ccc(OCC(=O)N2CCN(C(=O)Cc3ccccc3)CC2)cc1,-38.4
13,OCCC1CN(Cc2cnc(-c3ccccc3)s2)CCN1C1CCCCC1 (stereo not shown),-51.4
14,Cc1ncc(CN2CCCC(C(=O)Nc3ccc(-c4cccc(F)c4)cc3)C2)n1C (stereo not shown),-69.5
15,C=CCNCCCCOc1ccc(OCc2ccccc2)cc1.O=C(O)C(=O)O,-42.1
16,CC1CCCN(CCCNC(=O)CN2C(=O)CSc3ccc(S(=O)(=O)N4CCOCC4)cc32)C1 (stereo not shown),19.5
17,COc1ccc(C(CNC(=O)Cc2ccccc2Cl)N2CCCCC2)cc1 (stereo not shown),23
18,CCN(CC)CCN(Cc1cc2cccc(C)c2[nH]c1=O)C(=S)Nc1ccccc1,-66.2
19,CN(C)S(=O)(=O)c1cccc(NC(=O)COC(=O)c2cc(=O)c3ccccc3o2)c1,11.3
20,CCC(O)(CCN1CCCCC1)c1ccccc1 (stereo not shown),-5.84
21,O=C(CSc1nncs1)Nc1cc(-c2ccccc2)nn1-c1ccccc1,-39.1
22,CCOC(=O)c1c(NC(=S)Nc2ccccc2)sc2c1CCCCC2,17.3
23,Cc1cc(C(C)(C)C)ccc1OCCCCN1CCCC1,-40

row,SMILES,"hERG current change (%, negative = inhibition) at 10uM [%]"
1,Cc1ccc(Sc2nc3c(c(=O)[nH]c(=O)n3C)n2CCc2ccccc2)cc1,5.16
2,Cc1cccc(C(=O)C2CCOC(C)(C)C2)c1 (stereo not shown),13
3,CCOc1ccc(-n2c(COc3ccccc3)nnc2SCC(N)=O)cc1,-13.8
4,CC(=O)c1cccc(OCC(=O)N2CCN(CC(=O)Nc3cccc(F)c3)CC2)c1,-42.2
5,COc1ccc(C(=O)c2coc3ccc(OC(C)=O)cc23)cc1,24.9
6,CC1(C)CC(=O)CC2(C1)NCC(c1ccccc1)c1c2[nH]c2ccccc12.Cl (stereo not shown),-85.8
7,Cc1ccccc1CC(=O)Nc1ccc2c(C)cc(=O)oc2c1,-15.3
8,O=C(CN(C(=O)c1csnn1)c1cccc2ccccc12)NCc1ccccc1,0.271
9,CC(C)(C)c1ccc(OCC(=O)O)cc1,17.9
10,CC(C)n1c2ccccc2c2cc([N+](=O)[O-])ccc21,16.1
11,O=S(=O)(c1ccc(Cl)cc1)N1CCN(CCc2ccccc2)CC1,-3.7
12,Cc1cccc(Nc2nnc(SCC(=O)Nc3cccc(S(=O)(=O)N4CCCCC4)c3)s2)c1,3.37
13,Cc1nnc(SCC(=O)N/N=C/c2ccc(-c3ccc(C)c(Cl)c3)o2)s1,-1.51
14,Cc1ccc(CSCC(=O)N(C)CC(=O)Nc2ccc(C)cc2)cc1,-2.48
15,O=C(CN1CCCC1)Nc1ccc(F)cc1,23.3
16,O=C1Oc2ccccc2C(=O)/C1=C/N1CCN(c2ccccc2F)CC1,-0.353
17,O=C(Nc1ccccc1)OCCOc1ccccc1,-17.8
18,Cc1ccc(-n2cc(-c3ccc([N+](=O)[O-])cc3)[nH]c2=S)c(C)c1,-51.3
19,CC(=O)c1sc2nc(-c3ccc(C)cc3)c3c(c2c1N)CCCC3,2.68
20,Cc1ccc(C(=O)NC(C)c2ccc(-n3ccnc3)cc2)cc1 (stereo not shown),-54
21,O=C(NCC(=O)N1CCOCC1)c1ccc(Br)o1,17.4
22,COc1ccc(N2CCN(CC(O)COc3ccc(F)cc3)CC2)cc1.Cl (stereo not shown),-69.9
23,COc1ccc(N(CC(=O)NCc2ccccc2Cl)S(=O)(=O)c2c(C)n[nH]c2C)cc1,2.87

row,SMILES,"hERG current change (%, negative = inhibition) at 10uM [%]"
1,CCOC(=O)c1ccc2ncc(C(=O)OCC)c(NCCN(C)C)c2c1,-69.5
2,Cc1ccc(NC(=O)Nn2cnnc2)c(C)c1,1.62
3,COCCn1c(SCC(=O)Nc2ccc3c(c2)CCC3)nc2ccccc2c1=O,4.46
4,CC(=O)N1c2ccc(S(=O)(=O)NCCC(=O)NCCc3cccc(C)c3)cc2CC1C (stereo not shown),-4.31
5,O=C(Cc1cccs1)N1CCCC(c2nc3c(nnn3Cc3ccc(F)cc3)c(=O)[nH]2)C1 (stereo not shown),-35.1
6,Cc1onc(-c2c(F)cccc2Cl)c1C(=O)N1CCCc2ccccc21,-21.5
7,CCOC(=O)C1(Cc2ccccc2)CCN(Cc2cc(=O)c3ccccc3[nH]2)CC1,13.5
8,Fc1ccc(OCc2nc(-c3cccs3)no2)cc1,-9.58
9,CCCCOc1ccc(C(=O)N2CCNC(=O)C2CC(=O)OC(C)C)cc1 (stereo not shown),13.1
10,CCC(C)n1c(-c2cc(OC)c(OC)c(OC)c2)nc2nc3ccccc3nc21 (stereo not shown),-50.9
11,COc1cc(C(=O)O)cc(Br)c1OC1CCCC1,20.6
12,Cc1cccc(OCC(O)Cn2c(N3CCCCC3)nc3c2c(=O)[nH]c(=O)n3C)c1 (stereo not shown),13
13,COc1ccc(N2CCN(C(=O)c3cc(-c4ccc(F)cc4)[nH]c3C)CC2)cc1,-67.4
14,O=C(CCn1c(=O)c2cccn2c2ccc(F)cc21)NCc1cccc(F)c1,23.4
15,O=C1/C(=C/c2cccs2)SC(=S)N1N1CCOCC1,5.26
16,CC(=O)c1ccc(NC(=O)C2C3CCC(C3)C2C(=O)O)cc1 (stereo not shown),17.8
17,O=C(c1ccc2c(c1)OCO2)C1CCCN(Cc2ccccn2)C1 (stereo not shown),-30.9
18,CCOC(=O)/C=C/C(=O)OCC(=O)N1CCN(C(=O)c2ccco2)CC1,9.59
19,COc1ccc(N(CC(=O)NCc2ccc3c(c2)OCO3)C(=O)c2csnn2)cc1,-13.6
20,COc1ccccc1N(CC(=O)NC1CCCC1)C(=O)C1(C)CC(=O)N=C2C=CC(C)=CN21 (stereo not shown),12.5
21,Cc1oc(-c2ccc(Cl)cc2)nc1CN1CCC(C(=O)N2CCc3ccccc3C2)CC1,-74
22,CSCCC(=O)N1CCC(n2nccc2NC(=O)CCCc2ccccc2)CC1,-5.8
